Assay outcomes: PubChem BioAssay, several laboratories
Only some compounds are listed: those with a hit (about 5.7% of all), similar ones and a draw of the others.
Fluor 339 460 = intrinsic fluorescence of library compounds, ex339/em460 – biochemical, MLSMR library, data from DPM-DC assay, artefact control, profiling panel | compound autofluorescence, ex339/em460 nm, NADH buffer; stronger effect = higher value; 1 = no-compound wells, NADH background | fluorescence fold increase at 10 µM | 65,000 compounds, 5.5% hits;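 active = at 10 µM, mean starting fluorescence two-fold or more over control wells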;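 note: signal is the first read of a kinetic run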
Hsp90 block = displaces geldanamycin probe from tumor Hsp90; 64,000 compounds, 0.35% hits; inhibition, % at 30 µM; NCI-N417 lysate Hsp90, Cy3B-geldanamycin FP displacement; P07900;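 active = inhibition above 50%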;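 note: 0% = tracer plus lysate wells and 100% = tracer alone without lysate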
A340 absorber = compound absorbs light at 340 nm. 65,000 tested, under 10 active. compound absorbance at 340 nm, fold over control. fold change at 10 µM;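 active = at 10 µM dose, initial 340 nm absorbance at least 2 fold that of control wells; inactive = change under 2 fold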;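 note: initial absorbance extrapolated from kinetic A340 decline of NADH oxidation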
NADH enzymes = blocks coupling enzymes of NAD/NADH assays; IC50, µM (top dose mostly 10 µM), without a hit: at the top dose inhibition; 65,000 compounds, 0.02% hits; coupled PK/LDH NADH assays, four targets;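 active = single-dose screening hits from any of four coupled enzyme assays that gave an IC50 when retested across doses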;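 note: the DPM-DC format reads NADH fluorescence rather than 340 nm absorbance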
MKP-1 inh = human dual specificity phosphatase 1 inhibition | recombinant MKP-1, OMFP hydrolysis fluorescence | inhibition, %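 (compounds tested at a single concentration somewhere between 10 and 100 µM)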 | 65,000 compounds, 0.15% hits | AID 374;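 active = inhibition above about 50%, limit read from the data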;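 note: 0% = DMSO max control wells and 100% = wells with enzyme stopped by NaOH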
Cdc25B block = inhibitors of human Cdc25B phosphatase | inhibition, %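 (compounds tested at 10 µM final in the well)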 | 65,000 compounds, 0.1% hits | P30305 | recombinant Cdc25B, OMFP fluorescence Ex485/Em525; in the data active = inhibition above about 50%
Target sequence (P30305 whole entry, looked up): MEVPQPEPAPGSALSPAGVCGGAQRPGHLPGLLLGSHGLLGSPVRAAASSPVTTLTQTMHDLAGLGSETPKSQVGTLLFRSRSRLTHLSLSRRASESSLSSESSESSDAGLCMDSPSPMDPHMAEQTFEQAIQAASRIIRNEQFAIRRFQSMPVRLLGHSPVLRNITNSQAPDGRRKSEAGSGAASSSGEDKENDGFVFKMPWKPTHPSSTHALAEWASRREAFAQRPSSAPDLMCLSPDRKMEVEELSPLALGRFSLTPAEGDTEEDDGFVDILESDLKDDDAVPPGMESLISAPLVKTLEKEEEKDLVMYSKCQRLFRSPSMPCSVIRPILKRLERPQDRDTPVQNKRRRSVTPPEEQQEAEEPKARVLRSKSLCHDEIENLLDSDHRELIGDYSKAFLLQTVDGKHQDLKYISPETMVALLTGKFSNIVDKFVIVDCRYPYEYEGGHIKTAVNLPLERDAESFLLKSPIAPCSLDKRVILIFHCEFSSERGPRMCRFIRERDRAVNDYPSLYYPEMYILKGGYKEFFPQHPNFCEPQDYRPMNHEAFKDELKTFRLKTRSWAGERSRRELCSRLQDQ
* marks the source's active call; other numbers are inactive results; nt = no result given.

SMILES	Fluor 339 460	Hsp90 block	A340 absorber	NADH enzymes	MKP-1 inh	Cdc25B block
CCC1(C)Cc2c(sc3[nH]c(=O)[nH]c(=O)c23)CS1 (configuration not stated)	2.28*	-10.5	1.02	4.0%	-8.5	10.0
COc1cc2c(cc1OC)-c1cc(NC3CCCCC3)nc(=O)n1CC2	1.72	8.6	1.11	7.0%	0.8	3.1
COc1cc(-c2nc(S(=O)(=O)c3ccc(C)cc3)c(N(C)C)o2)cc(OC)c1OC	1.05	-2.7	1.03	5.0%	4.2	3.8
CC1(CC(=O)O)C(=O)N=C2C=CC=CN21 (configuration not stated)	2.1*	1.2	1.02	3.0%	7.3	-1.9
Oc1cc(O)c2c(c1)O[C@H](c1ccc(O)c(O)c1)[C@@H](O)C2	nt	70.4*	nt	nt	nt	nt
CCOC(=O)c1c(C)oc2c(CN3CCN(C)CC3)c(Br)c(OC)c(O)c12	1.06	0.8	1.02	7.0%	13.0	-8.8
CCCc1cc2c(cc1NS(=O)(=O)c1ccc(CCNC(C)=O)cc1)OCO2	1.06	57.0*	1	7.0%	0.3	5.9
Nc1ccc(C(=O)Nc2nc3ccccc3s2)cc1	1.44	nt	1.13	2.0%	0.3	-7.1
C=CCn1c(SCn2nnc3ccccc3c2=O)nnc1C1CCCCC1	1.1	-0.4	1.24	3.0%	13.3	-3.8
COc1ccc(OC)c(-c2nc(C(N)=O)c3[nH]c(=O)n(-c4ccc(F)cc4)c3n2)c1	1.15	-2.9	1.11	2.0%	4.7	-0.8
CCOc1nc(-c2ccccc2)ccc1-c1noc(-c2ccncc2)n1	3.28*	3.8	1.02	8.0%	-4.5	-5.0
O=c1cc(C(F)(F)F)c2sc(N3CCCCC3)nc2[nH]1	2.12*	-3.0	1.08	9.0%	34.5	-12.1
COC(=O)C1(C)Nc2ccccc2C(=O)N1c1ccccc1C (configuration not stated)	2.1*	-2.0	1.09	2.0%	2.5	-5.4
CCOC(=O)COc1ccc2c(c1)C(=O)CC1(CCN(C(C)=O)CC1)O2	4.8*	-4.1	1.03	10.0%	22.0	-8.1
Cc1nc2c(ccc3nc(NC(=O)c4ccc5c(c4)OCCO5)sc32)s1	2.38*	-4.7	1.01	12.0%	35.1	-14.7
COc1ccc(-c2nc(C#N)c(NCc3ccc(C)cc3)o2)cc1OC	2.11*	0.1	1.05	1.0%	4.7	-3.0
O=C(Nc1cccc2nsnc12)c1ccc(F)cc1	1.41	1.3	1	9.0%	-14.9	11.6
CC(NC(=O)Nc1ccccc1O)(C(F)(F)F)C(F)(F)F	2.58*	5.2	1.02	3.0%	-10.9	2.7
O=C(c1cnn2c(C(F)F)cc(-c3ccccc3)nc12)N1CCOCC1	3.7*	-1.9	1.06	10.0%	8.4	-3.9
CCOc1nc(-c2ccc(OC)cc2)ccc1-c1noc(-c2cccnc2)n1	1.87	-1.9	1.04	10.0%	18.2	-3.1
CC(C)CCNC(=O)C1CCN(c2nc3ccccc3o2)CC1	1.05	-0.8	1.02	7.0%	34.5	70.8*
O=S(=O)(NCCSc1ccccc1)c1cccs1	1.06	-6.6	1	9.0%	-9.5	-8.3
COc1cc(-c2nnc(-c3ccncc3)o2)ccc1OCc1ccccc1	2.44*	-0.4	1.05	9.0%	5.4	-6.8
COC(=O)C(C)Sc1nnc(Cc2cc(=O)[nH]c(=O)[nH]2)n1-c1ccc(OC)cc1 (configuration not stated)	1.08	-0.9	1.05	4.0%	-0.3	5.4
CCc1cc2c(=O)c(-c3nc4ccccc4n3C)coc2c(CN2CCOCC2)c1O	1.32	-2.7	1.17	12.0%	-12.9	-12.6
SMILES	Fluor 339 460	Hsp90 block	A340 absorber	NADH enzymes	MKP-1 inh	Cdc25B block
O=S(=O)(Cc1ccc(Cl)cc1)N1CCCC1	1.08	-1.7	1.09	3.0%	-0.9	-9.9
CC(C)n1c(-c2ccc(N(C)C)cc2)nc2ccccc21	3.76*	-13.7	1.03	9.0%	-13.2	1.1
Cc1cc(Nc2ccccc2)nc(-c2ccccc2O)n1	2.17*	-4.0	1.12	4.0%	-1.6	-9.8
COc1ccc(OC)c(NC(=O)CSc2nnc(Cn3c(=O)sc4ccccc43)n2C)c1	1.01	-2.1	1.06	1.0%	12.8	-10.6
CC1(C(=O)NCc2cccnc2)CCC(=O)N1Cc1cccs1 (configuration not stated)	1.06	-3.5	0.97	6.0%	-9.0	-9.2
Cc1ccc(C(C)NC(=O)c2ccco2)cc1C (configuration not stated)	1.05	nt	1.04	2.0%	-2.8	1.2
O=C(NCc1cccs1)c1csc2ccccc12	1.07	-8.0	1.04	1.0%	1.8	-4.8
